Data on 105 compounds can be found in PubChem BioAssay AID1259343 (VanderVen Lab, College of Veterinary Medicine, Cornell …, 2017).

About 2,900 (47%) of roughly 6,200 compounds were called active. No stated cut-off is given here; in the data, active means inhibition above about 50%; inactive means the rest. So high a share suggests a set chosen from earlier hits. Some of the results follow.

For orientation: inhibition means the change of the read-out against control, counted positive when it falls.

A short description of the assay: Mycobacterium tuberculosis growth inhibition, primary screen (AID 1259343). The note with it: inhibition: at 10 µM, stronger effect = higher value; outcome: 10 uM.
Turning to `CNC(=S)NN=C(C)c1ccc(Cl)s1`, the inhibition is 47.3% (inactive).

Consider `CC(O)CN1CCN(C(=O)c2cc(Cl)c(Cl)n2C)CC1` (stereo not given), for which the inhibition was -16.4% (inactive).

As for `O=S(c1ccccc1)c1ccc2nnnn2n1` (stereo not given), the inhibition is -44% (inactive).

`S=c1nc(NC2CC2)c2ccccc2[nH]1`: the inhibition is 85.5% (active).

As to `N#Cc1c(Cl)nsc1NCCC1CC2CCC1C2` (stereo not given), the inhibition is 96.1% (active).

Regarding `Cc1ccc(C2(O)CCN(c3noc(-c4ccccc4)n3)CC2)nc1`, the inhibition was 16.2% (inactive).

For `CCOc1ccc(OCCCCOc2ccc(F)cc2)cc1`, the inhibition was 8.32% (inactive).

As to `O=C(CN1CCc2ccccc2C1)NCC1CCN(c2ccccc2)C1` (stereo not given), the inhibition was 91.3% (active).

For the compound `COc1ccc(C(=O)Nc2cc(C3CC3)nn2-c2nc(C)c(C)c(=O)[nH]2)c(OC)c1`, the inhibition was 90% (active).

As for `O=C1C(=C2SCCS2)CCCC12CC2c1ccccc1` (stereo not given), the inhibition is 50.8% (active).

As for `O=C(c1ccc([N+](=O)[O-])cc1)N1CCN(c2nc(-c3ccccc3)c3cc(Cl)ccc3n2)CC1`, the inhibition is 68% (active).

As for `O=C1CCC(=O)N1c1ccc(-c2nc3sc4c(c3c(=O)o2)CCC4)cc1`, the inhibition was -4.37% (inactive).

As for `CC(C)c1cnc(COc2ccc(Br)nc2)o1`, the inhibition was 38.6% (inactive).

For `Cc1cc(C)nc(Nc2nc(C(N)Cc3ccc(Cl)cc3)cs2)n1` (stereo not given), the inhibition was 73.2% (active).

`O=C(Nc1ncc(Cc2ccc(Cl)cc2)s1)c1cccs1`: the inhibition is 53.4% (active).

Take `O=C(Nc1cccc(-c2cscn2)c1)C1CCN(Cc2cccc(-c3ccco3)c2)CC1`: the inhibition was 86.2% (active).

In the case of `CC(NC(=O)CCC1CCCO1)c1ccc(Cl)s1` (stereo not given), the inhibition is 21.7% (inactive).

Consider `c1ccc(N2CCN(c3ccccn3)CC2)cc1`, for which the inhibition is 61.2% (active).

For `CCOC(=O)C1C(=O)CC(O)(c2ccc(Br)cc2)CC1C=C(Cl)Cl` (stereo not given), the inhibition was 34% (inactive).

For the compound `CCCCN(C)C(=O)c1ccc(Nc2nc(C(N)COCc3ccccc3)cs2)nc1` (stereo not given), the inhibition is 64.2% (active).

For `Cc1cc([N+](=O)[O-])cc(C(C)(C)C)c1O`, the inhibition was 101% (active).

`NC(COCc1ccccc1)c1csc(Nc2cc(Oc3ccccc3)ncn2)n1` (stereo not given): the inhibition was 76.8% (active).

As for `COc1ccc(-c2nc(CN3CCN(c4ccc(C)cc4C)CC3)c(C)o2)cc1`, the inhibition is 67.6% (active).

Take `Nc1ccc2c(c1)Cc1ccccc1-2`: the inhibition was 0.14% (inactive).

`CCOC(=O)COc1ccc2c(=O)c(-c3ccccc3)c(C)oc2c1`: the inhibition is 41.9% (inactive).

Take `O=C(c1ccc(Oc2ccccc2)cc1)C1CCCN(C(=O)c2ccc3nccnc3c2)C1` (stereo not given): the inhibition is 56% (active).

Turning to `CC12CCC(CC1=NNc1nc3ccccc3o1)C2(C)C` (stereo not given), the inhibition is 83.6% (active).

`O=c1[nH]c(O)c(N=Nc2ccc(SC(F)F)cc2)c(=O)[nH]1`: the inhibition was 84% (active).

As to `O=C(NCC(F)(F)F)c1cc(-c2ccc(Cl)cc2)n[nH]1`, the inhibition was 72.2% (active).

Turning to `Cc1cc(-c2nnn(CC3(O)CCCCC3)n2)ccc1F`, the inhibition is 86.8% (active).

Turning to `O=C(CC(Nc1ccc2ccccc2c1)c1ccncc1)c1ccccc1` (stereo not given), the inhibition is 88.8% (active).

As to `CC1CN(C(=O)CN2CCc3sccc3C2c2cccc(F)c2)CCN1C(=O)Nc1ccc([N+](=O)[O-])cc1` (stereo not given), the inhibition was -36.2% (inactive).

Take `Cc1nc2ccc(N)cc2s1`: the inhibition is 94.6% (active).

Regarding `COc1cccc(-c2coc3c(C)c4oc(=O)c(CCC(=O)O)c(C)c4cc23)c1`, the inhibition was 47% (inactive).

Turning to `CCC1CCCCN1C(=O)c1ccc(-c2ccc(F)cc2)s1` (stereo not given), the inhibition is 94.5% (active).

Regarding `CC(C)c1cc(CN(C)C(=O)CC23CC4CC(CC(C4)C2)C3)no1`, the inhibition is 32.9% (inactive).

Turning to `c1ccc(N=c2scc(-c3ccccc3)n2CC2CCCO2)cc1` (stereo not given), the inhibition is 20.4% (inactive).

Turning to `COc1ccc(-c2ccc(=O)n(Cc3ccccc3C)n2)cc1`, the inhibition is 27.4% (inactive).

Regarding `O=S(=O)(NCc1ccc(N2CCCC2)cc1)c1cccc(Br)c1`, the inhibition is 28.5% (inactive).

With `CC1=NOC(Cc2ccccc2)C(=O)N1Cc1ccc(C)cc1` (stereo not given), the inhibition is 30.2% (inactive).

For the compound `Fc1cccc(-c2nc3c(NCc4ccccc4)nccc3[nH]2)c1`, the inhibition was 58.3% (active).

With `N#Cc1cccc(NN=C2CCN(c3ccc(F)cc3)CC2)c1`, the inhibition is 95.8% (active).

In the case of `CCC(CC)c1nnc(NC(=O)c2cc(C)cc(C)c2)s1`, the inhibition was 51.2% (active).

With `CCn1c(C)c(C(=O)CN(C(=O)c2ccc(Br)cc2)C2CCCCC2)c(C)c1C(=O)OC`, the inhibition is 22.6% (inactive).

For the compound `Cc1nc(C)c(CN2CCC(C(=O)Nc3ccc(Oc4ccccc4F)cc3)CC2)nc1C`, the inhibition was 82.5% (active).

Consider `Cc1ccc(-c2cc(C(=O)O)n[nH]2)s1`, for which the inhibition was 99.8% (active).

Consider `Fc1ccc(C2C=C(c3cccs3)Nc3nnnn32)cc1` (stereo not given), for which the inhibition is 51% (active).

Consider `O=c1[nH]c(NCCO)nc2c1C1(CCCC1)Cc1ccccc1-2`, for which the inhibition is 3.77% (inactive).

As to `CCC(C)C(=O)Nc1nc(-c2ccc(Cl)cc2)c(C)s1` (stereo not given), the inhibition was 70.1% (active).

For `CC1CCCC(C)C1NC(=O)Nc1nncc(-c2ccccc2)n1` (stereo not given), the inhibition is 21.4% (inactive).

`Cc1ccc(C)c(Oc2cc(-n3ncc(Cl)c(Cl)c3=O)nc(C)n2)c1`: the inhibition is 101% (active).

With `CC(C)c1nccc(-c2nccn2CC2(O)CCN(C)CC2)n1`, the inhibition was -4.81% (inactive).

Take `O=C1NC2(CCN(C(=O)Nc3ccc(C(F)(F)F)cc3)CC2)Nc2cc(Cl)ccc21`: the inhibition is -1.82% (inactive).

`CCCc1nc2sc3c(NCCN(C)C)ncnc3c2c2c1CCCC2`: the inhibition was -36.3% (inactive).

As to `C=CCN1C(=O)C(=O)N(CC(=O)c2cc(C)n(CCCOC)c2C)C1=O`, the inhibition was -11.2% (inactive).

As to `OC(CN1CCCC1)Cn1c2ccc(Cl)cc2c2cc(Cl)ccc21` (stereo not given), the inhibition was -9.02% (inactive).

For `Cc1cc(C(=O)Nc2ccc(C(C)C)cc2)c(C)o1`, the inhibition is 61.2% (active).

`Cc1sc2nc(CSc3ccc(Br)cc3)nc(-n3ccnc3)c2c1C`: the inhibition was -19.2% (inactive).

As for `FC(F)Oc1ccc(C2C=C(c3ccccc3)Nc3nnnn32)cc1` (stereo not given), the inhibition is -55.4% (inactive).

Turning to `COc1ccc(CN(C)C(=O)NCC2Cc3ccccc3O2)cc1` (stereo not given), the inhibition is -43.1% (inactive).

As for `COC(=O)c1cc(-c2ccc(OC)cc2)on1`, the inhibition is 30.9% (inactive).

With `CN(C)N=CC=C1CCC(=Cc2ccc(C(F)(F)F)cc2)C1=O`, the inhibition is 8.26% (inactive).

In the case of `O=C1OC(c2ccccc2)OC(=O)C1=Cc1ccc(OCc2ccc3c(c2)OCO3)cc1` (stereo not given), the inhibition is 84.2% (active).

For `N#CC1(c2ccccc2)CCC2(CC1)N=C(N)Nc1nc3cc4c(cc3n12)OCCCO4` (stereo not given), the inhibition is 45.8% (inactive).

Regarding `CCCCCCCCCCCCCCCCCCN(C)C`, the inhibition was 98.2% (active).

For `Cc1ccn2c(=O)nc(SCc3ccc(C(F)(F)F)cc3)nc2c1`, the inhibition was 22.7% (inactive).

Turning to `N#CC(C(=O)C1COc2ccccc2O1)c1nc2ccccc2s1` (stereo not given), the inhibition was 19% (inactive).

As for `COc1ccccc1-c1noc2nc(OCc3ccccc3)ccc12`, the inhibition was 95.3% (active).

`Cc1ccc(C(=O)NCc2ccc(-c3ccc(O)cc3)cc2)o1`: the inhibition is 40.6% (inactive).

Regarding `Cc1cc(OCC(=O)NCc2ccc(-c3ccc(Br)cc3)o2)no1`, the inhibition was 56.9% (active).

For the compound `O=c1ccc2ccc(O)cc2o1`, the inhibition is 74% (active).

Take `CCCCCC(=O)NN=Cc1ccc([N+](=O)[O-])cc1`: the inhibition was 100% (active).

For the compound `Cc1cc(C)nc(Nc2cccc(OCc3nc(-c4cccs4)no3)c2)n1`, the inhibition is 29.2% (inactive).

Regarding `Clc1ccc(CSc2nnc3nc[nH]n23)c(Cl)c1`, the inhibition was 90.4% (active).

Regarding `CC(C)Cc1nc(CS(=O)(=O)C/C=C/c2ccccc2)no1`, the inhibition is 43.6% (inactive).

Turning to `Cc1cc(NC(=O)C2CCC2)n(-c2ccc(C(F)(F)F)cn2)n1`, the inhibition is 79.6% (active).

In the case of `c1nc(N2CCCCC2)c2c3c(sc2n1)CCCC3`, the inhibition was 30% (inactive).

As to `CC(C)c1ccc(C(N)=S)cc1`, the inhibition is 99.7% (active).

Consider `COc1ccccc1C(C)(C)C(=O)n1nc(C(F)(F)F)nc1N`, for which the inhibition is 7.93% (inactive).

Turning to `CN(CC(=O)c1cccc(Br)c1)C1CCCCC1`, the inhibition is 13.2% (inactive).

Turning to `Cc1cc(C(C)(C)C)cc(C)c1CCNS(=O)(=O)N(C)C`, the inhibition was 27.1% (inactive).

As to `CCN(CC)c1ncnc2c1cnn2Cc1ccc(Cl)cc1`, the inhibition was 34.4% (inactive).

For the compound `CNS(=O)(=O)c1ccc(C(=O)Nc2ccc(C)c(C)c2)o1`, the inhibition is -15.4% (inactive).

On to `Cn1ccc(CC(=O)N2CCCC(C(=O)Nc3ccc(-c4ccco4)cc3)C2)c1` (stereo not given), for which the inhibition is 84.1% (active).

For `O=S(=O)(c1cc(Br)ccc1Br)N1CCc2ccccc21`, the inhibition was 102% (active).

Take `CC(C)c1nc(CNC(=O)c2cc(COc3c(F)cccc3F)on2)cs1`: the inhibition was 23.3% (inactive).

With `Cc1ccc(C(=O)NC(C)C23CC4CC(CC(C4)C2)C3)s1` (stereo not given), the inhibition was 93.3% (active).

For the compound `CC(C)CSc1nnc(Nc2ccc(C(C)C)cc2)s1`, the inhibition was 92.2% (active).

Take `O=S(=O)(Nc1cc(F)ccc1F)c1cccc(Br)c1`: the inhibition was 103% (active).

As to `Cc1ccn2c(=O)nc(SCc3ccc(Br)cc3)nc2c1`, the inhibition is 1.95% (inactive).

`Cc1sc(NC(=O)CC(C)(C)CC(=O)Nc2sc(C)c(C)c2C(=O)O)c(C(=O)O)c1C`: the inhibition is 29.4% (inactive).

In the case of `Cc1noc(C)c1C(=O)Nc1nc2cc(C(C)(C)C)ccc2o1`, the inhibition is 100% (active).

As for `Cn1c(Sc2ncc(-c3ccc(F)cc3)[nH]2)c(C#N)c(=O)n(C)c1=O`, the inhibition was -14.4% (inactive).

As to `COc1ccc(NC(=O)C(C)CS(=O)(=O)c2ccc(Br)cc2)cc1F` (stereo not given), the inhibition is 61.1% (active).

On to `CC(C)(C)NC(=O)COc1ccc2oc3c(c2c1)CCCC3`, for which the inhibition is 31.6% (inactive).

For the compound `O=C(Nc1cccc(-c2cccc(Cl)c2)c1)C1CCN(C2CCOCC2)CC1`, the inhibition is 88.7% (active).

On to `CC(NC(=O)Nc1cccnc1N1CCCC1)c1ccn(C)c1` (stereo not given), for which the inhibition is -18.1% (inactive).

Take `Cc1c(CN(C)Cc2nc(Cc3cccc(C(F)(F)F)c3)no2)[nH]c2ccccc12`: the inhibition was 66.5% (active).

`O=c1[nH]c(=S)[nH]c2sccc12`: the inhibition was -6.61% (inactive).

Take `CCCCNC(=S)N(C)N=Cc1ccc(C)s1`: the inhibition is -20.6% (inactive).

Turning to `FC(F)(F)c1nnc2ccc(NCCC3CCCC3)nn12`, the inhibition was 18% (inactive).

In the case of `Cc1ccc(-c2nc3c(NCc4cccc(N(C)C)c4)nccc3[nH]2)cc1`, the inhibition was 65.2% (active).

For `Cc1c(-c2ccccc2)[nH]c2c(CNc3nccc(N)n3)cc(Cl)cc12`, the inhibition was 25.5% (inactive).

As to `CC(=O)NC(c1ccccc1)(c1ccccc1)C(F)(F)F`, the inhibition was 7.55% (inactive).

With `CC(C)CC(=O)NC(=S)NCc1ccccc1`, the inhibition was 52.5% (active).
